Bioassay records as filed in PubChem BioAssay.
Bead autofluor – counter-screen for toxin protease inhibitors: compound fluorescence; compound autofluorescence counterscreen, microsphere flow cytometry; hits give high values; 360,000 tested, 3.1% active; fluorescence intensity (concentration not given with the values); in the data active = fluorescence intensity above about 16000; inconclusive = no clear call, values can overlap the other calls
BoNT-F LC inh – BoNT F light chain protease inhibition; 360,000 tested, 0.22% active; inhibition, % at 10 µM; Multiplex microsphere protease cleavage assay, flow cytometry; in the data active = inhibition above about 35%, passing the limit was not always enough; inconclusive = no clear call, values can overlap the other calls; also: plate controls were buffer without enzyme for full effect and enzyme alone for no effect
BoNT A protease – blocks Botulinum neurotoxin A light chain protease | 360,000 tested, 0.17% active | multiplex microsphere protease substrate cleavage, flow cytometry | inhibition, % at 10 µM; also: plate controls were buffer without enzyme for full effect and enzyme alone for no effect
BJeLR lethal – BJeLR cell viability loss; BJeLR (HRASV12) viability, CellTiter-Glo ATP luminescence, 48 h; AID 1554; 300,000 tested, 0.17% active; inhibition, % (concentration not given with the values); in the data active = inhibition above about 50%; inconclusive = no clear call, values can overlap the other calls
Anthrax LF inh2 – inhibitors of Bacillus anthracis lethal factor protease | inhibition, % at 10 µM | 360,000 tested, 0.12% active | P15917 | multiplex microsphere protease cleavage assay, LF; also: plate controls were buffer without enzyme for full effect and enzyme alone for no effect
Target sequence (P15917 whole entry, looked up): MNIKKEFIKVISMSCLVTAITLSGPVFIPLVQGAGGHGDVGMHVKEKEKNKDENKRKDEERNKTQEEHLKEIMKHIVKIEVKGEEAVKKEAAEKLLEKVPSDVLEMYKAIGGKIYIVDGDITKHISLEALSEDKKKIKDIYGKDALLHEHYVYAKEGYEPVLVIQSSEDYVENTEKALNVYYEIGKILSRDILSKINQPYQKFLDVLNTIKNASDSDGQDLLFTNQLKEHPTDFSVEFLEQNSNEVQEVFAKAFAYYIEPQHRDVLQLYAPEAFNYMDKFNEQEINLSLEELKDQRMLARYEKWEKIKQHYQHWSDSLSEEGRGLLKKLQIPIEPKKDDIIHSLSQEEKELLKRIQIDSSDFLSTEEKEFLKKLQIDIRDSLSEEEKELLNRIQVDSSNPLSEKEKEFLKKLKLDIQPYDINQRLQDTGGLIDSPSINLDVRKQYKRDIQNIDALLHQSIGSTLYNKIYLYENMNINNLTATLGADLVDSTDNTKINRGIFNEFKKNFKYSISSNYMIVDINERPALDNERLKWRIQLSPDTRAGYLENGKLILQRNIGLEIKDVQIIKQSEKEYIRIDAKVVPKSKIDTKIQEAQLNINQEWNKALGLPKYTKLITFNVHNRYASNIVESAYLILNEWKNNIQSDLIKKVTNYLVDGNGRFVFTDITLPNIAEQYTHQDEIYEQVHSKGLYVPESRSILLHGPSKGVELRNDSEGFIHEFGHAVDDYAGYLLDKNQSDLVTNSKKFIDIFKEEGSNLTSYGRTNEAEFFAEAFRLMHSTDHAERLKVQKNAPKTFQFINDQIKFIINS
3CLpro inhibitor – SARS-CoV 3CLpro protease inhibition; P0C6X7; inhibition, % at 6 µM; AID 1706; 290,000 tested, 0.14% active; recombinant SARS-CoV 3CLpro, quenched FRET peptide cleavage; in the data active = inhibition above about 12%
Numbers without * were called inactive; ? = inconclusive; / = no result shown. Shown are actives, neighbours in structure and some others; about 3.6% of the full set was active somewhere. Rule as the data show it, unless noted: active = inhibition above about 30%; inconclusive = no clear call, values can overlap the other calls; inactive = below that.

SMILES	Bead autofluor	BoNT-F LC inh	BoNT A protease	BJeLR lethal	Anthrax LF inh2	3CLpro inhibitor
CCNC(=O)C1(C)CCN(C(=O)c2cccs2)C1 (configuration not stated)	3557	-3	0	/	-3	/
Cc1cc(C(=O)Nc2nc3c(s2)CCCC3)no1	23398*	-2	0	6	-7	-9
O=C(CSc1nnc(-c2ccccc2)c(-c2ccccc2)n1)NCc1ccco1	9779	-3	0	-2	7	-4
O=C(CC(c1ccccc1)c1cc(Br)ccc1O)N1CCCCC1 (configuration not stated)	4300	1	-1	2	-7	2
COc1ccc(-c2cc3nc(C)c(CCC(=O)NCc4ccco4)c(C)n3n2)c(OC)c1	20470*	0	-1	-2	-1	-11
COc1cc(C(=O)NCCOc2ccc(C)c(C)c2)cc(OC)c1OC	3386	-8	0	-2	-6	5
CN(C)CCCNC1=CC(=O)OC12CCCCC2	3181	4	-2	-1	-1	-3
COc1ccc(OC)c(C(=O)CCCCC(=O)c2cc(OC)ccc2OC)c1	4217	-13	0	/	-11	/
Cn1c(CNC(=O)c2cccs2)nnc1SCC(=O)Nc1ccccc1	2660	-5	-1	5	-2	4
CC1CCCCC12NC(=O)N(CC(=O)NC(=O)NCc1ccco1)C2=O (configuration not stated)	22867*	-2	1	-11	-2	4
COC(=O)c1sccc1NC(=O)c1csc(C)c1	16143*	1	0	11	-2	2
CC(NC(=O)c1ccc2c(c1)OCO2)C1CCCO1 (configuration not stated)	22158*	1	0	5	0	2
Cc1cccn2c(=O)c(C=O)c(N3CCCCCC3)nc12	19642*	1	1	0	-4	6
COc1ccc2[nH]c(=O)c(CN(CCc3ccccc3)C(C)=O)cc2c1	22156*	3	2	-10	0	5
Cc1cccc(CN2CCN(CC(=O)O)C2=O)c1	19589*	-2	-1	4	-2	2
CCOC(=O)CSc1nnc(Cc2ccccc2)n1-c1ccc(C)cc1	4009	-7	0	-1	1	-4
Cc1nnc(SCC(=O)NCc2ccccc2)[nH]c1=O	17403*	-6	-3	-9	-1	-1
COC(=O)c1ccc(CSc2nc3ccc(Cl)cc3[nH]2)o1	3670	-8	1	3	0	10
Cc1ccc(C(=O)C(OC(=O)CN2C(=O)c3ccccc3C2=O)c2ccccc2)cc1C (configuration not stated)	22707*	1	1	12	-1	-4
COC(=O)c1ccc(N/C(C)=C/C(=O)c2ccc(C)o2)cc1	16289*	-1	0	3	-4	0
CC(C)(C)NC(=O)C1c2ccccc2OCC(=O)N1CCc1ccccc1 (configuration not stated)	6344	-1	0	/	6	/
CCc1nnc(NC(=O)CSc2ccc(-c3nc4ccc(C)cc4[nH]3)cn2)s1	9163	5	0	10	-1	4
CCn1c(CSc2nc(C)cc(C)n2)nnc1SCC(=O)Nc1nc(-c2ccccc2)cs1	16261*	0	1	-2	-2	-2
CC1CCN(C(=O)C(=O)c2cn(CC(=O)N3CCCCCC3)c3ccccc23)CC1	6694	8	37*	-1	38*	-1
COc1cc(N2CCOCC2)ncn1	23005*	-1	?	0	-3	-3
SMILES	Bead autofluor	BoNT-F LC inh	BoNT A protease	BJeLR lethal	Anthrax LF inh2	3CLpro inhibitor
CN1CCN(S(=O)(=O)c2cccc([N+](=O)[O-])c2)CC1	20528*	-1	0	/	-1	-3
O=S(=O)(CCN1CCCCC1)Oc1ccc(Cl)cc1Cl	4225	-9	-2	0	-8	2
Cc1nc(C)c(C(=O)Nc2ccccc2-c2ccccc2)o1	23592*	1	0	-13	-1	2
O=C(N/N=C/c1cccnc1)c1ccc(NC(=O)C(c2ccccc2)c2ccccc2)cc1	2530	-18	-2	106*	0	-3
O=S(=O)(NCC(c1cccnc1)N1CCN(Cc2ccccc2)CC1)c1cc(F)ccc1F (configuration not stated)	6089	2	1	0	-3	2
CCOC(=O)c1nn(-c2ccc(C)c(C)c2)cc1O	23047*	-1	-1	-4	1	3
Cc1ccc(-c2nnn(CC(=O)N(Cc3ccco3)C(C(=O)NC(C)(C)C)c3cccs3)n2)o1 (configuration not stated)	22756*	4	1	2	1	-5
CNCc1ccccc1OCC(=O)Nc1ccccc1OC	17627*	-5	-4	8	-2	3
O=c1c2c([nH]c3ccccc13)CCCCCC2	22192*	-3	?	7	-6	8
CCOc1ccccc1NC(=O)COC(=O)C1CC(=O)N(c2c(C)cccc2C)C1 (configuration not stated)	3781	-3	0	9	-18	2
COc1ccc(-c2noc(C3CCCN(C(=O)c4ccccc4OC)C3)n2)cc1OC (configuration not stated)	16635*	0	?	-16	-1	2
CCN(CC)CC(C)OC(=O)c1cc(OC)c(OC)c(OC)c1 (configuration not stated)	19405*	4	?	9	-1	3
Cc1ccc(C)c(N2CCN(S(=O)(=O)c3cc4c(cc3Cl)NC(=O)CO4)CC2)c1	5110	-6	-1	-4	-13	-5
Clc1ccc(-c2nnc(-c3ccccc3Cl)o2)cc1	17061*	-6	-4	-2	-6	-4
COC(=O)CN(C)C(=O)c1ccccc1OC1CCN(S(C)(=O)=O)CC1	4671	?	-3	-2	4	2
O=C(Nc1c2c(nn1-c1ccc(Cl)cc1)CS(=O)(=O)C2)c1ccc2c(c1)OCO2	11573	-11	-1	10	-6	0
CCc1nnc(NC(=O)CSc2nnc(CNc3cccc(C)c3)n2-c2ccccc2)s1	8374	3	3	1	-11	1
CCCCC[C@@H](C)N1C[C@@H](COCc2ccccc2)Oc2cc(N3CC[C@H](N(C)C)C3)ccc2S1(=O)=O	5858	-16	1	/	-6	/
O=C(NCc1cccnc1)C(=O)C1C(=O)Nc2ccccc21 (configuration not stated)	3478	-12	-1	-4	-2	-5
Cc1onc(-c2ccccc2)c1C(=O)N1CCCSC1=Nc1ccccc1	3264	-7	0	7	2	1
COc1ccccc1Cc1noc(C(C)(C)NC(=O)c2ccccc2)n1	17677*	-5	-4	5	-2	1
CCOCCCNC(=O)c1ccc(N(C)S(=O)(=O)c2ccc(OC)cc2)cc1	11197	1	0	/	2	0
CCOc1ccccc1NC(=O)N1CCC(c2nc3ccccc3[nH]2)CC1	21924*	5	?	-10	2	0
